# TMEM16A act: activators or potentiators of mouse TMEM16A chloride channel. HEK293 TMEM16A/YFP-H148Q/I152L, iodide quench fluorescence; active compounds read low. B-score at 10 µM. 340,000 compounds, 0.3% hits. AID 623877;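 active = fluorescence-ratio B-score plate-corrected deviation score at least 3 library SD below zero, with starting fluorescence score within 5 deviations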;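 note: channel opened by trigger with iodide after compound preincubation; score built on the fluorescence ratio of max minus min over baseline; more negative score means more quench and so TMEM16A activation or potentiation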
# Target sequence (Q8BHY3 whole entry, looked up): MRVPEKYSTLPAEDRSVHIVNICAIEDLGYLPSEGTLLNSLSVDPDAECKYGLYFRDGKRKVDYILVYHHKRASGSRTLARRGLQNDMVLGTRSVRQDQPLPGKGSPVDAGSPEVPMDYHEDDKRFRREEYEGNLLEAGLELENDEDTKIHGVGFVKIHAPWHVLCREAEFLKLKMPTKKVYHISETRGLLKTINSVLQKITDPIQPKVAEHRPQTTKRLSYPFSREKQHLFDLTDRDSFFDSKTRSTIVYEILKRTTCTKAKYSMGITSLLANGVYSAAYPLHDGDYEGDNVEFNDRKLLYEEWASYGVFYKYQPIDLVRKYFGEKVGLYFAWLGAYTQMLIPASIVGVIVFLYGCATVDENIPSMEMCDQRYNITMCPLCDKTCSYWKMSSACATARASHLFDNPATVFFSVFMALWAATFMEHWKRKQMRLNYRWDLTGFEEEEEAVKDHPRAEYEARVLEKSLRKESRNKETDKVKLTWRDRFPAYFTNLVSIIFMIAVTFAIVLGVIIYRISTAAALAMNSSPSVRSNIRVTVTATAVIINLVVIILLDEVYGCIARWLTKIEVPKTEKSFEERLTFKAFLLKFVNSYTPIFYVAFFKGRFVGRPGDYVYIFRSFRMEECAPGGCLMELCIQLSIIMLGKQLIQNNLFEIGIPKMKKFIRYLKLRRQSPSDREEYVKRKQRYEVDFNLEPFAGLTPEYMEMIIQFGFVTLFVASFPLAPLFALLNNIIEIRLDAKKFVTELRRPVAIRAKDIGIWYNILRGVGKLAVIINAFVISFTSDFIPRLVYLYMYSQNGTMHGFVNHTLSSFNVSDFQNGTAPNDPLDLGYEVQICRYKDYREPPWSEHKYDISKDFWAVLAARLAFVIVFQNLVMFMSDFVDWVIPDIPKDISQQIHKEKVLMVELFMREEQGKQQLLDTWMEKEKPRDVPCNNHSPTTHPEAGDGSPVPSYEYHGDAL
# MPTP block: blocks calcium-induced mitochondrial swelling; isolated mouse mitochondria, Ca2+ swelling absorbance, 30 min; inhibition, % at 10 µM; 360,000 compounds, 1.4% hits; AID 602449;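 active = inhibition of 50% or more, scaled per plate between neutral and stimulator controls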
# CRFR2-BP ag: agonists of human CRF-binding protein/CRF-R2 receptor complex | HEK293 CRF-R2/CRF-BP, calcium dye fluorescence (FLIPR); percent of saturating CRF peptide response | activation, % at 13.2 µM | 350,000 compounds, 0.46% hits | AID 588473;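 active = activation of at least 50%, plus an integration ratio under a set limit after plate pattern correction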
# TMEM16A inh: mouse TMEM16A channel inhibition, primary screen; HEK293 TMEM16A/YFP iodide influx fluorescence, ionomycin; normalized B-score (activity score, 25-100; higher = stronger inhibition) at 10 µM; 310,000 compounds, 1.2% hits; AID 588511;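 active = ratio plate-corrected score three or more library SD toward inhibition, starting fluorescence score within five deviations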;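 note: score derived from kinetic fluorescence span divided by baseline fluorescence per well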
# CRFBP-R2 block: antagonists of CRF-binding protein/CRF-R2 receptor complex; AID 588475; 350,000 compounds, 0.59% hits; HEK293 CRF-R2/CRF-BP, CRF-induced calcium fluorescence; inhibition, % at 11.8 µM;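 active = inhibition of the ligand-induced calcium signal above about 50% at the single tested concentration, limit read from the data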
# GRIN3A LBD mod: modulators (binders) of human NR3A ligand-binding domain | NR3A LBD differential scanning fluorimetry, Tm shift; 0% = protein alone, 100% = glycine-bound protein | Tm shift relative to glycine control, % at 25 µM | 340,000 compounds, 2.5% hits;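 active = melting temperature shift of at least 10% of the positive control shift, at one fixed dose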
# A number is an active result; i = inactive; nt = no result given. This is a sample that favours compounds with a hit; in the whole collection about 5.1% have one here.
SMILES,TMEM16A act,MPTP block,CRFR2-BP ag,TMEM16A inh,CRFBP-R2 block,GRIN3A LBD mod
Cc1ccc(-n2nc3c(c2NC(=O)c2ccc(OC(C)C)cc2)CS(=O)C3)cc1 (stereo unspecified),i,i,i,i,67.7,i
Cn1ncc(N=Cc2ccc([N+](=O)[O-])cc2)c1C(=O)Nc1ccccc1,i,i,i,i,i,14
CCc1[nH]c(=O)c(C#N)c2c1CSC(C)(C)C2,i,i,i,i,i,12.7
Cc1ccc(C)c(OCC(=O)N(C)CC(=O)Nc2ccc(Cl)c(C(F)(F)F)c2)c1,i,i,i,nt,i,12
CCCCC1(C)OC(=O)C(=Cc2ccc(-c3ccc(Cl)c(C(=O)O)c3)o2)C(=O)O1 (stereo unspecified),i,i,i,i,61,i
Cn1nc(C#N)c(=O)[nH]c1=O,i,i,i,nt,i,i
COc1ccc(C(=O)NNC(=S)NC(=O)c2ccc(Cl)cc2)cc1,i,nt,117,100,i,i
O=C(/C=C/c1ccc(S(=O)(=O)NCc2ccco2)cc1)N1CCN(c2ccccc2)CC1,i,i,i,i,i,15.6
Cc1nc(C(F)(F)F)ccc1C(=O)N1CCC(C)(C(=O)O)C1 (stereo unspecified),nt,i,nt,nt,nt,nt
CC(=O)N/C(=C\c1ccc(F)cc1)C(=O)NC(Cc1c[nH]c2ccccc12)C(=O)O (stereo unspecified),i,i,i,i,i,13.7
Cc1nnc(N2CCC(C(=O)NC3CCC(C)CC3)CC2)c2nn(-c3ccc(Cl)cc3)c(C)c12 (stereo unspecified),i,i,i,100,i,i
CC(=O)Oc1ccc(C(=O)Cc2ccccn2)c(O)c1,i,i,i,i,i,i
CN(C)c1ccc(/C=C/c2nc3ccccc3s2)cc1,i,i,65,i,i,11
O=C(Nc1c2c(nn1-c1ccccc1)CS(=O)C2)c1ccco1 (stereo unspecified),i,i,i,i,i,17.2
S=C(NCc1ccccc1)NC1CCCCC1,i,i,i,i,i,i
Cc1ccc(S(=O)(=O)NC2=NCN(CC(=O)O)CN2)cc1,i,i,i,i,i,i
COc1cc(OC)cc(C(=O)NNC(=O)c2ccc3ccccc3n2)c1,i,i,i,nt,i,i
O=C(Nc1ccccc1C(F)(F)F)NC1(C(=O)N2CCOCC2)CCCCC1,i,i,i,nt,i,i
Clc1ccc2scc(CN3CCCCC3)c2c1,i,i,i,i,i,16
CC/C(=N\NC(=O)c1nnn(-c2nonc2N)c1CN(C)c1ccccc1)c1ccccc1,i,i,i,i,i,242
Fc1ccc(NC(=S)NCc2ccccc2)cc1,i,i,i,i,i,i
O=C(N/N=C/C(Br)=C\c1ccccc1)c1ccc2nc[nH]c2c1,i,i,i,i,i,15
O=C(CN1C(=O)C(=O)N(Cc2ccccc2)C1=O)Nc1cc(Cl)cc(Cl)c1,i,i,i,i,i,26
Cc1ccc(C(=O)NCC(=O)NCc2ccc(Cl)cc2)s1,i,i,i,nt,i,i
CCOc1ccc(CCNC(=O)CCC(=O)N2CCOc3ccc(C)cc32)cc1OCC,-14,i,i,i,i,i
SMILES,TMEM16A act,MPTP block,CRFR2-BP ag,TMEM16A inh,CRFBP-R2 block,GRIN3A LBD mod
CC1(c2ccccc2)CC(C)(C)N2C(=O)C3(C(C#N)=C(N)Oc4cc(O)ccc43)c3cccc1c32 (stereo unspecified),i,i,i,i,116.3,i
Nc1ccc(-c2nc3c(Cl)cc(N)cc3[nH]2)cc1,i,i,i,i,i,10.5
Cc1ccc(-c2nn3c(C)nnc3s2)cc1NC(=O)C(C)C,i,i,i,i,i,i
Cc1cc(N/N=C/c2ccc(O)cc2)c2cccc(C)c2n1,i,i,i,i,i,12.1
O=C(CCN1C(=O)C2CC=C(Cl)CC2C1=O)Nc1ccccc1O (stereo unspecified),i,i,i,i,i,11
COCCn1c(SCC(=O)NCc2ccccc2)nc2ccccc21,i,i,i,i,i,i
CCCCn1c(N)c(N(CCOC)C(=O)CSc2ccc([N+](=O)[O-])cc2)c(=O)[nH]c1=O,i,i,i,nt,i,i
COc1ccc(-c2nn(-c3ccccc3C)cc2CNCc2cccnc2)cc1F,i,i,i,i,73,i
CC(=NNC(=O)c1ccncc1)c1ccccc1O,i,i,i,nt,i,i
O=C(c1ccccc1)N(C(=O)c1ccccc1)N1CCCC1,i,i,i,nt,i,i
CCOC(=O)c1ccc(-n2c(CCC(=O)O)ccc2-c2ccc(F)cc2)cc1,i,i,i,i,i,i
CC(C)(C)c1ccc(OCC(=O)N2CCN(C=O)CC2)cc1,i,i,i,i,i,18
CCOc1ccc(NC(=O)CN(C)C(=O)C2=COCCO2)cc1OCC,i,i,i,i,i,i
COC(=O)c1ccc(Cn2c(C)c(C(=O)NCc3ccc(Cl)c(Cl)c3)sc2=O)o1,nt,i,nt,nt,nt,nt
COc1ccc(N2C(=O)CC(c3ccc([N+](=O)[O-])cc3)C2=O)cc1 (stereo unspecified),i,i,i,i,63,i
C#CCOCCOCCOCCNc1nc(N2CCN(C(=O)CCCCCCCCCCNC(=O)[C@H]([C@@H](C)CC)n3cc(CCCCN=C(N)N)nn3)CC2)nc(N2CCN(C(=O)CCCCCCCCCCNC(=O)[C@@H]([C@H](C)O)n3cc(C)nn3)CC2)n1,-24.9,i,i,25,i,i
CCCCCCc1cc2cc(C(N)=O)c(=N)oc2cc1O,nt,nt,nt,i,nt,nt
Cc1csc(N(C(=O)c2cccc(S(=O)(=O)N(C)C)c2)c2ccccc2)n1,i,i,i,i,i,12
CC(=O)c1ccc(N2CCN(C(=O)COc3ccccc3F)CC2)c(F)c1,i,i,i,i,i,10
CCCc1ccc(C(C)NC(=S)NC2CCCCC2)cc1 (stereo unspecified),i,i,i,100,i,i
Cc1nonc1NC(=O)CSc1nc(C2CCCCC2)nc2ccccc12,i,i,i,i,i,i
CCOC(=O)c1ccc(COc2ccc(C(C)C)cc2)o1,i,i,i,i,i,i
N=C1/C(=C\c2ccc(OC(=O)c3ccco3)cc2)C(=O)N=C2SC=NN12,i,i,i,nt,i,i
COc1ccc(C(=O)c2ccc3oc(-c4ccc(OC)cc4)c(-c4ccc(O)cc4)c3c2)cc1,i,i,i,nt,i,11.1
CCc1nc2ccc(C(=O)Nc3ccc(OC)c(OC)c3)cn2c1N(C)Cc1cccs1,nt,i,nt,nt,nt,nt
COc1cccc(NC(=O)COC(=O)Cn2c(C)csc2=O)c1,i,i,i,nt,i,i
O=C(Nc1ccc2c(c1)OCO2)c1ccc(Br)s1,i,i,i,i,i,21
CC(C)c1ccc2[nH]c(O)c(N=NC(=O)c3cccc(S(=O)(=O)Nc4cccc(Cl)c4)c3)c2c1,i,i,i,i,i,i
COc1ccc(S(=O)(=O)NNS(=O)(=O)c2ccc(OC)c(OC)c2)cc1OC,nt,i,nt,nt,nt,nt
CC(C)CCOCC(O)CCC(=O)NNC(=S)Nc1ccccc1 (stereo unspecified),i,i,i,i,i,i

# Screens (PubChem)
